{
  "source": "PubChem BioAssay (NCI)",
  "note": "Values joined by “and” are separate entries in the source; they are usually repeats but may differ in a detail not shown here. Equal entries are not always repeated. This is part of a sample that, as a whole, favours compounds with a hit. Of some 83,000 tested, about 20% had one in any assay.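 Results are percent growth after 48 hours of single-concentration exposure. 100 means growth as in untreated cells, lower positive values show inhibition; negative values down to -100 show cell death.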 Active and inactive are the calls of the source. The calls were made as follows: active = growth percent below 10; inactive = the rest.",
  "data": [
    {"test_system": "MDA-MB-468 breast", "assay": "NCI-60 one-dose screen, 48 h (100 = growth as untreated, 0 = no growth, -100 = all killed)", "details": "10 µM unless noted", "values": [
      {"smiles": "CC1=C[C@H]2O[C@@H]3C[C@H]4OC(=O)/C=C\\C=C\\[C@H]([C@@H](C)O)OCC[C@@H](C)[C@H](O)C(=O)OC[C@@]2(CC1)[C@]4(C)[C@]31CO1", "growth": "-66.7% (active)"},
      {"smiles": "c1ccc2c(c1)O[As](O[As]1Oc3ccccc3O1)O2", "growth": "10.7% (inactive)"},
      {"smiles": "c1ccc([As]=[As]c2ccccc2)cc1", "note": "(stereo not given)", "growth": "-55.7% (active)"},
      {"smiles": "CCOC(=O)c1ccccc1C(=O)OCC", "growth": "81% (inactive)"},
      {"smiles": "NC(=O)Oc1cc(OC(N)=O)cc(N(CCCl)CCCl)c1", "growth": "29.9% (inactive)"},
      {"smiles": "O=C1c2ccccc2C(=O)N1N1CC1c1ccccc1", "note": "(stereo not given)", "growth": "104% (inactive)"},
      {"smiles": "CC/C(Cc1ccccc1)=C(\\c1ccc(OCCN2CCCC2)cc1)c1ccc(OC(=O)NCc2ccccc2)cc1", "growth": "14.8% (inactive)"},
      {"smiles": "Cc1ccccc1NC(=NCCCN1CC1)Nc1ccccc1C", "growth": "54.7% (inactive)"},
      {"smiles": "Cc1cc(N(CCCl)CCCl)ccc1/C=N\\NC(=O)c1ccncc1", "growth": "-45.6% (active)"},
      {"smiles": "O=C(CCc1ccco1)NC1CCN(CC2(c3ccc(Cl)cc3)CCC2)CC1", "growth": "-11.5% (active)"},
      {"smiles": "COc1ccc(/C=C(/C)[N+](=O)[O-])cc1OC", "growth": "-87.6% (active) and -87% (active)"},
      {"smiles": "CCOP(=O)(OCC)/C(C#N)=C/c1ccc(Br)cc1", "growth": "101% (inactive)"},
      {"smiles": "CC(C)CCC1(CCO)C(=O)NC(=S)NC1=O", "growth": "108% (inactive)"},
      {"smiles": "CCCc1cc(O)c2c3c(c(=O)oc2c1)CN(C)CC3", "growth": "-3.7% (active)"},
      {"smiles": "CC/C(=C/c1ccc(OC)cc1OC)[N+](=O)[O-]", "growth": "-6.94% (active)"},
      {"smiles": "O=[N+]([O-])c1cc(Cl)c(Cl)cc1Cl", "growth": "102% (inactive) and 104% (inactive)"},
      {"smiles": "CN(C)c1ccc([N+](=O)[O-])c([N+](=O)[O-])c1", "growth": "110% (inactive) and 95.6% (inactive)"},
      {"smiles": "Cc1cc(C)c(CBr)c(C)c1", "growth": "98.9% (inactive)"},
      {"smiles": "CC[C@H](C)[C@H](NC(=O)c1cnccn1)C(=O)N(C)[C@H](C[C@@H](OC(C)=O)c1nc(C(=O)N[C@@H](Cc2ccccc2)C[C@H](C)C(=O)OC)cs1)C(C)C", "growth": "31.5% (inactive)"},
      {"smiles": "CC(/C=N/N=C(N)N)=N\\N=C(N)N", "growth": "88.7% (inactive)"},
      {"smiles": "Cc1nnc([S-])o1.[Au+].c1ccc([PH+](c2ccccc2)c2ccccc2)cc1", "growth": "-6.44% (active)"},
      {"smiles": "CCC(=O)OC1CCn2c1nc1c2C(=O)C(C)=C(N2CC2)C1=O", "note": "(stereo not given)", "growth": "44.3% (inactive)"},
      {"smiles": "CCOC(=O)C1(c2ccccc2)CCN(CC(=O)c2ccc(NC(C)=O)cc2)CC1", "growth": "110% (inactive)"},
      {"smiles": "O=C(CCCc1ccc(N(CCCl)CCCl)cc1)OCc1ccccc1", "growth": "87% (inactive)"},
      {"smiles": "C#Cc1ccc2c(c1)C(c1ccccc1)=NCC(=O)N2C", "growth": "20.8% (inactive)"},
      {"smiles": "C=CC12CCN(CC1)C(C(O)c1ccnc3ccc(OC)cc13)C2", "note": "(stereo not given)", "growth": "11.6% (inactive)"},
      {"smiles": "O=[As]c1ccc(C(=O)c2ccc(Oc3ccccc3)cc2)cc1", "note": "(stereo not given)", "growth": "-85.6% (active)"},
      {"smiles": "Cc1ccc(C[As+](c2ccccc2)(c2ccccc2)c2ccccc2)cc1", "growth": "-24.3% (active)"},
      {"smiles": "COc1ccc2c(c1)c(-c1nc(-c3c[nH]c4ncccc34)cs1)cn2CCCCN1CCCCC1", "growth": "-75.6% (active)"},
      {"smiles": "C=C(C)[C@@]12OC3(/C=C/C=C/CCCCC)O[C@@H]1[C@@H]1[C@@H]4O[C@]4(CO)[C@@H](O)[C@]4(O)C(=O)C(C)=C[C@H]4[C@@]1(O3)[C@H](C)[C@H]2OC(=O)c1ccccc1", "growth": "56.5% (inactive)"},
      {"smiles": "O=C(CCl)Nc1ccc(Cl)cc1", "growth": "18.6% (inactive)"},
      {"smiles": "CC(=O)OCc1cc[c]([Hg][Cl])o1", "growth": "21% (inactive)"},
      {"smiles": "CC(=O)O[C@H]1C(=O)[C@@]2(C)[C@H]([C@H](OC(=O)c3ccccc3)[C@]3(O)C[C@H](OC(=O)[C@H](OC(=O)OC[C@H]4COC(C)(C)O4)[C@@H](NC(=O)c4ccccc4)c4ccccc4)C(C)=C1C3(C)C)[C@]1(OC(C)=O)CO[C@@H]1C[C@@H]2O", "growth": "-16.3% (active)"},
      {"smiles": "O=C(O)C1C(C(=O)O)C2(Cl)C(Cl)=C(Cl)C1(Cl)C2(Cl)Cl", "note": "(stereo not given)", "growth": "105% (inactive) and 113% (inactive)"},
      {"smiles": "CC(=O)O[C@H]1CC[C@]2(C)[C@H]3CC[C@]4(C)[C@@H](OC(C)=O)CC[C@H]4[C@@H]3[C@@H](C)[C@]2(O)C1", "growth": "104% (inactive)"},
      {"smiles": "COc1ccc(C(=O)c2cc(OC)c(OC)c(OC)c2)cc1OC(C)=O", "growth": "43.1% (inactive)"},
      {"smiles": "COc1ccc(C(C#N)C(C)=O)cc1", "note": "(stereo not given)", "growth": "106% (inactive)"},
      {"smiles": "CC(=O)O[C@H]1CCC2C3CCC4=C/C(=N/O)CCC4(C)C3CCC21C", "note": "(stereo not given in full)", "growth": "97.7% (inactive)"},
      {"smiles": "CC(C)OC(=S)[S-].[Au+].c1ccc([PH+](c2ccccc2)c2ccccc2)cc1", "growth": "-32.3% (active)"},
      {"smiles": "CCCCCCCCCCCCCCCCCCOc1ccccc1COP(=O)(O)OOCC[N+](C)(C)C", "growth": "-40.1% (active)"}
    ]}
  ]
}
